PP1 inh = PP1-alpha (human) inhibition in PP5 counter-screen. P62136. purified PP1alpha, OMFP fluorescence. inhibition, % at 6.7 µM. actives 0.9% (n = 320,000). AID 2235;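 active = inhibition above the mean inhibition of all tested compounds plus 3 SD, computed separately for each screening campaign, cut at about 15% in these data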
Target sequence (P62136 whole entry, looked up): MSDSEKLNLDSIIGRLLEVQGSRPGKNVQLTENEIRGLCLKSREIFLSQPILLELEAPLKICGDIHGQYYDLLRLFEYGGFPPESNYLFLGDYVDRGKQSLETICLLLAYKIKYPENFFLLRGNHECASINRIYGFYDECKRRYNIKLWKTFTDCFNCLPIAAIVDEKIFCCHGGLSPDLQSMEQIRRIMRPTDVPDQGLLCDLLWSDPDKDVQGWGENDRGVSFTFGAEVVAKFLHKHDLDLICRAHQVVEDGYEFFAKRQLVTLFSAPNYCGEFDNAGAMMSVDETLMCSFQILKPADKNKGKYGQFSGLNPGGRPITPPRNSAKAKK
Exocytosis inh = lytic granule exocytosis inhibition | TALL-104 LAMP-1 surface exposure, flow cytometry; cells stimulated with thapsigargin and PMA | inhibition, % at 10 µM | actives 0.66% (n = 360,000) | AID 651702;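 active = inhibition above about 55%, limit read from the data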
IDE act = activators of human insulin-degrading enzyme in cells; actives 0.073% (n = 340,000); P14735; AID 493087; activation, % at 5.96 µM; HEK cells, FAbeta-B cleavage, fluorescence polarization; 0% vehicle, 100% cell-free pure enzyme wells;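 active = activation above the mean of all tested compounds plus 3 SD, set per screening campaign, cut at about 17% in these data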
IDE inh = inhibitors of human insulin-degrading enzyme in cells. inhibition, % at 5.59 µM. HEK cells, FAbetaB cleavage, fluorescence polarization. P14735. actives 0.41% (n = 320,000);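 active = percent inhibition above the average of all tested compounds plus 3 SD, set per screening campaign, cut at about 16% in these data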;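 also: IDE supplied by intact live HEK cells; FP after avidin binding of uncleaved biotin substrate so inhibition keeps polarization high; 0% = DMSO wells and 100% = 60 µM reference IDE inhibitor Ii1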
PP5 primary = PP5 (human) phosphatase inhibition; P53041; purified PP5c, OMFP substrate fluorescence; inhibition, % at 6.7 µM; actives 0.18% (n = 320,000);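 active = inhibition above the campaign's mean inhibition across all tested compounds plus 3 SD, cut at about 9.5% in these data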;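 also: 0% = DMSO only and 100% = 100 µM cantharidin control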
SKKanGAS inh = inhibitors of SKKanGAS S. pyogenes growth in kanamycin (SK-promoter or general growth effect). BacTiter-Glo, 6 h. inhibition, % at 7.5 µM. actives 1.3% (n = 300,000);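 active = mean replicate score, as percent of positive control median, at least 50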;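 also: strain carries kanamycin resistance gene driven by streptokinase promoter and grows in 40 µg/ml kanamycin; loss of luminescence reflects streptokinase promoter inhibition or plain growth inhibition; 0% = median of DMSO wells and 100% = positive control at its reference dose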
PP1 inh confirm = human PP1 phosphatase inhibition, confirmation | purified PP1alpha, OMFP substrate fluorescence | inhibition, % at 6.7 µM | shares compounds with PP1 inh | actives 52% (n = 1,900);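 active = mean PP1 inhibition above a set limit taken from the earlier primary screen, cut at about 15% in these data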
PP5 inh counter = counter-screen for PP1 inhibitors: human PP5 phosphatase inhibition. actives 4% (n = 1,900). inhibition, % at 6.7 µM. shares compounds with PP1 inh. purified PP5c, OMFP fluorescence. AID 2360;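 active = mean PP5 inhibition over triplicate wells above about 9.5% taken from the earlier PP1 screen, limit read from the data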
* hit, by the source's call; . = no result shown. Sampled rows, rich in hits. Any-hit rate of the full collection: about 2.8%.

SMILES	PP1 inh	Exocytosis inh	IDE act	IDE inh	PP5 primary	SKKanGAS inh	PP1 inh confirm	PP5 inh counter
CC(C)c1cc2c(c(O)c1O)[C@@]13CCCC(C)(C)C1CC2OC3=O (stereo not given in full)	44*	-4	-12	3	0	15	2	-4
Cc1ccc(CNC(=O)c2ccc(N3CCC4(CC3)CC(c3ccccc3)=NO4)c(NC(=O)c3cccc(C)c3)c2)cc1	0	10	3	-4	2	10	.	.
Cc1cc(N2CCCC2=O)ccc1S(=O)(=O)NC1CCCCC1	-2	6	0	-4	3	1	.	.
CC(=O)OCCCN1c2ccccc2Nc2nnc(-c3ccccc3)cc21	29*	-1	0	3	0	3	28*	-3
CC(NC(=O)COC(=O)C1CCN(c2ccc(C(F)(F)F)cn2)CC1)c1ccc(F)cc1 (stereo not given)	2	-2	-21	8	6	.	.	.
O=C(O)CSCC(=O)N(Cc1ccccc1)c1nc(-c2ccccc2)c(-c2ccccc2)s1	26*	5	5	8	6	94*	19*	-1
O=C(COC(=O)/C=C/c1ccccc1F)Nc1nnc(-c2ccccc2)o1	21*	-5	5	-1	-3	68*	22*	-1
CC(=O)c1c(C)[nH]c(C(=O)Nc2nc(-c3ccc(Cl)cc3)cs2)c1C	-3	16	-2	5	0	43	.	.
COC(=O)c1ccc(CNC(=O)c2ccc(COc3ccccc3)cc2)cc1	26*	-2	-3	1	0	4	24*	-2
CC1(OC(=O)c2ccco2)C(=O)C=C2C=C(c3ccsc3)OC=C2C1=O (stereo not given)	18*	.	.	12	1	18	8	-5
Cc1cc2cc(CNC(=O)c3cc4ccccc4o3)ccc2n1C	22*	.	.	3	5	.	9	-2
C=CCOC(=O)C1=C(C)NC(SCC(=O)Nc2nccs2)=C(C#N)C1c1ccc(Cl)cc1 (stereo not given)	23*	2	4	-3	1	31	7	3
O=C(CN1CCN(c2nc(-c3ccccc3)cs2)CC1)NNC(=O)c1ccc(Br)cc1	3	-2	-2	5	0	9	.	.
Cc1ccc(C(=O)N/C(=C/c2ccc(-c3cc(C(F)(F)F)ccc3Cl)o2)C(=O)NCc2cccnc2)cc1	22*	-3	-1	-5	3	13	13	3
Cc1ccc(OCC(=O)NCCNC(=O)c2cccnc2)cc1C	-12	-4	-2	-7	-1	-10	.	.
CCN(CC)S(=O)(=O)c1ccc(Cl)c(C(=O)Nc2nncs2)c1	-1	0	2	-5	-2	-1	.	.
O=C(NN=Cc1ccccc1OC(F)F)c1ccc(NS(=O)(=O)c2cccs2)cc1	.	0	4	-2	.	.	.	.
CCOC(=O)N1CCN(Cc2nc(N)nc(Nc3ccc(Oc4ccccc4)cc3)n2)CC1	23*	16	-4	12	2	.	4	-1
Cc1ccc(-n2c(SCC(=O)N/N=C/c3c(C)nn(-c4ccccc4)c3C)nc3ccccc3c2=O)cc1	1	0	5	-1	1	28	.	.
Cn1ccc2cc3c(cc21)CCN3C(=O)Nc1cccnc1	35*	0	6	2	1	.	0	-1
CC(C)C[C@H](NC(=O)c1nc[nH]c1C(=O)NCC(=O)OC(C)(C)C)C(=O)OC(C)(C)C	8	1	2	-3	8	9	.	.
CCN(C[C@H]1N[C@@](CC)(C(=O)OC)[C@H]2C(=O)N(Cc3ccccc3)C(=O)[C@@H]12)C(=O)NC(C)C	.	-1	0	-3	.	.	.	.
O=C1N=c2ccccc2=C1c1sc(=S)n(NC(=O)c2ccccc2)c1O	-3	-4	-8	0	0	-1	.	.
CC(C)C(=O)NC(c1cccs1)c1cc([N+](=O)[O-])c2cccnc2c1O (stereo not given)	26*	-1	2	8	1	77*	16*	8
COc1cccc2cc(/C(C)=N/Nc3nc(-c4cc(C)ccc4C)cs3)c(=O)oc12	20*	-1	2	-3	1	0	19*	1
